High-throughput results deposited in PubChem BioAssay by National Center for Advancing Translational Sciences (NCATS).
Compounds with a hit are over-represented: about 21% of the library has one in this group of screens.
CHX counter: counter-screen for Shiga toxin inhibitors: cycloheximide protein synthesis inhibition; cell reporter, cycloheximide protein synthesis inhibition counterscreen; max response, %; 12% of 300,000 active; AID 2314; in the data active = max response mostly above about 13%, no sharp cut-off; inactive = mostly below about 14%; also: read at 38.3 µM for the half of the compounds with a filed dose; 0% is about no effect
NS1 inh: influenza NS1 inhibition; 0.4% of 270,000 active; Potency, µM (highest dose often 46.1 µM), for inactives: top-dose activity, positive = more growth; calls by dose curve; also: potency is read from the fitted curve at half-maximal effect; actives are rising curves; nearly all actives have a fitted effect of over 50% in size
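Compounds were scored for reversing the slow growth caused by influenza A NS1 in S. cerevisiae, measured by optical density at 600 nm. Assay medium contained 2% galactose at pH 6.0; NS1-free yeast of the same strain were the positive control.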
Pf growth 96h: P. falciparum growth inhibition at 96 hours. P. falciparum luciferase reporter growth, 96 h. Potency, µM (top dose mostly 28.7 µM), inactives show at the highest dose activity change, negative = inhibition, most hits filed as inhibitors. 6.9% of 320,000 active. AID 504834; also: potency is read from the fitted curve at half-maximal effect; % is scaled to controls: 0 for no effect and ±100 for the full control effect
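P. falciparum expressing integrated firefly luciferase, in erythrocytes at 2% hematocrit, 0.05% parasitemia, incubated with compounds 96 h at 37 C, 5% CO2. Growth inhibition read as loss of luminescence; two-generation exposure targets delayed-death apicoplast inhibitors.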
Shiga inhibitor: blocks Shiga toxin action in Vero cells. AID 2315. 9.2% of 290,000 active. Vero cells, Shiga toxin protein synthesis inhibition reporter. inhibition, % at 38.7 µM; in the data active = inhibition mostly above about 28%, no sharp cut-off; inactive = mostly below about 43%; also: 0% is about no effect
Giardia FBPA inh: Giardia lamblia aldolase inhibition; Potency, µM (doses to about 59.6 µM), for inactives: top-dose activity, negative = inhibition, most hits filed as inhibitors; 0.71% of 290,000 active; purified Giardia FBPA; A8B2U2; AID 2451; also: potency is read from the fitted curve at half-maximal effect; % is scaled to controls: 0 for no effect and ±100 for the full control effect; nearly all actives have a fitted effect of over 55% in size
Target sequence (A8B2U2 whole entry, looked up): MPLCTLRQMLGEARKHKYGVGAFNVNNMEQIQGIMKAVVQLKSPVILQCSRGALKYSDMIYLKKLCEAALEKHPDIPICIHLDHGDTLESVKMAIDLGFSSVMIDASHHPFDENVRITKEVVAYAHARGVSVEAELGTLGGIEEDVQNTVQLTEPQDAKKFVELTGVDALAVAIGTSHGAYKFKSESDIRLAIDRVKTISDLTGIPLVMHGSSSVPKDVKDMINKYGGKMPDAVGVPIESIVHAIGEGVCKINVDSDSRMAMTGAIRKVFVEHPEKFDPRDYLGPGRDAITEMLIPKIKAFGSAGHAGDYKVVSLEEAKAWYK
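40 nM FBPA preincubated 10 min at RT with compound (up to 57.5 uM final), then substrate plus GAPDH/TPI/NAD/arsenate coupling and diaphorase/resazurin added. Fluorescence read after 20 min at RT, 525/598 nm.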
Pf growth 48h: inhibits P. falciparum growth in the first generation, 48 h; P. falciparum luciferase growth in erythrocytes, 48 h; Potency, µM (series often up to 28.7 µM), inactives show at the top dose activity change, negative = inhibition, hits mostly inhibitors; 5.9% of 310,000 active; also: potency is read from the fitted curve at half-maximal effect; % is scaled to controls: 0 for no effect and ±100 for the full control effect
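A one-generation exposure of luciferase-tagged malaria parasites in RPMI 1640/Albumax erythrocyte culture, 37 C and 5% CO2. Inhibition is inferred from decreased luminescence after adding detection reagent.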
Active calls of the source: *; ? = inconclusive; / = no result given; [ ] = another dose, or the depositor's remark. Unless noted, calls follow the shape of the dose curve; as a rule, active = well fitted curve in the direction sought with a large enough effect; inconclusive = small, poorly fitted or top-dose-only effect, or another doubt; inactive = no such curve, though single readings can be large; an effect the other way counts as inactive or inconclusive.

SMILES	CHX counter	NS1 inh	Pf growth 96h	Shiga inhibitor	Giardia FBPA inh	Pf growth 48h
COc1ccc(-n2nc(C(=O)NCC(=O)Nc3ccccn3)c3ccccc3c2=O)cc1Cl	0	-1%	9.3µM*	-4	-1%	6%
COc1ccc(C2=Nn3c(nnc3-c3cccc(OC)c3OC)SC2)cc1	-3	/	/	-8	5%	/
CCc1ccc(NC(=O)C2CCN(S(=O)(=O)c3c(C)noc3C)CC2)cc1	2	1%	5.9µM*	-7	6%	-8%
CC(C)(C)C(=O)N1CCN(CCN2C(=O)c3cccc4cccc(c34)C2=O)CC1	1	11%	-29%	-1	10%	-17%
CC1=C/C(=C(\c2cc(C)c(O)c(Br)c2)c2ccccc2S(=O)(=O)O)C=C(Br)C1=O	-7	-7%	10µM*	-15	?	?
COc1ccc2oc(C(=O)NC3(C)CCS(=O)(=O)C3)c(C)c2c1 (centres undefined)	/	/	33%	/	/	13%
COc1ccc(OC)c(-c2csc(N(CC3CCCO3)C(=O)Cc3ccccc3)n2)c1 (centres undefined)	1	6%	1.9µM*	-16	-5%	?
O=C1CSC(=S)N1c1ccc(F)c(Cl)c1	1	-80%	12µM*	4	-3%	?
COc1cccc(-c2c(C(=O)N/N=C/c3ccc(C)s3)nnn2-c2nonc2N)c1	-4	6%	4.1µM*	-8	?	10µM*
Cc1ccc2c(CN3CCCCC3)cc(=O)oc2c1	21*	8%	19%	28*	-4%	35%
COc1cccc(CN2CCC(C(=O)Nc3ccc(Oc4cccnc4)cc3)CC2)c1	2	2%	56%	-11	9%	?
COc1ccc(OC2CCN(C(=O)Nc3ccc(C)cc3)CC2)cc1	19	-6%	10%	72	0%	-8%
O=C(NC1=NCCS1)c1ccc(OCC2CCCO2)cc1 (centres undefined)	30*	-10%	2%	51*	-1%	216%
O=[N+]([O-])c1cccc(/C([O-])=C(/C(=S)Nc2cccc3ccccc23)[n+]2ccccc2)c1	27*	?	?	64*	-56%	9.3µM*
O=C(Nc1ccc(Oc2cccnc2)cc1)C1CCN(Cc2ccc(F)cc2)CC1	11	16%	11%	0	/	?
CCCc1c(C(=O)Nc2ccc(F)cc2C)cnn1-c1ccccc1	6	-40%	5%	-6	-1%	-2%
Cc1ccc(C)c(S(=O)(=O)N2CCN(C(=O)c3ccc(-n4cncn4)c([N+](=O)[O-])c3)CC2)c1	/	/	12µM*	/	/	?
Cc1csc(N(C(=O)c2cccc(S(=O)(=O)N(C)C)c2)c2ccccc2)n1	3	-13%	8.3µM*	6	-1%	-17%
CC(=O)c1ccc(NC(=O)c2noc3c2CCCCC3)cc1	40*	-8%	35%	44*	3%	207%
C=C(Cl)CSC(=S)N(CC)CC	/	/	-9%	/	/	57%
COc1ccc(C(=O)NCc2nnc(SCC(=O)NCc3ccco3)o2)cc1OC	-1	2%	?	-3	/	9%
Cc1ccc(NC(=O)CCn2nnc3ccccc32)c(C)c1	-3	-2%	13%	-10	-8%	3%
CC(=O)c1ccc2noc(-c3ccccc3)c2c1	14	-6%	262%	33	-4%	-22%
O=[N+]([O-])c1ccc(/C([O-])=C(/C(=S)Nc2ccccc2F)[n+]2ccccc2)cc1	4	/	1%	16	-8%	38%
COC(=O)c1[nH]c2ccc(C)cc2c1NC(=O)CN1CCCC(C)(C)C1	-4	2%	12µM*	-12	-1%	?
SMILES	CHX counter	NS1 inh	Pf growth 96h	Shiga inhibitor	Giardia FBPA inh	Pf growth 48h
COc1cccc(NC(=O)CCC(=O)Nc2cc(OC)c(NC(=O)c3cccs3)cc2OC)c1	-3	2%	0%	-4	2%	-5%
CS(=O)(=O)Nc1ccc(C(=O)N2CCN(c3ccccc3)CC2)cc1	1	-4%	2%	11	2%	2%
O=C1CN2C(=Nc3ccc(Br)cc3C2c2ccccc2)CCN1 (centres undefined)	1	-8%	24%	-5	3%	-13%
CCCCc1ccc(NC(=O)CN2NS(=O)(=O)c3ccccc3C2=O)cc1	-2	-8%	/	-20	-1%	10%
C/C(=N\S(=O)(=O)c1ccc(C)cc1)N1CCCCC1	-1	5%	12µM*	18	7%	1%
O=C(OCCCOc1ccc(F)cc1)c1ccc(O)cc1O	21*	-66%	27%	21	/	24%
Cn1c(SCc2cccc(F)c2)nnc1-c1ccccn1	36*	-21%	-9%	58*	-1%	61%
C=CCc1ccccc1OCC(O)Cn1ccnc1C (centres undefined)	-2	1%	1.5µM*	22	1%	-6%
CC(C)(C)n1nc2c(c1NC(=O)c1cc([N+](=O)[O-])ccc1Cl)CS(=O)(=O)C2	12	-10%	-11%	-2	13%	?
CCOc1ccccc1/C=C/c1onc(C)c1S(=O)(=O)N1CCC(C(=O)NC(C)(C)C)CC1	1	?	54%	-5	/	15µM*
Cc1cccc2cc3ccc4ccccc4c3cc12	/	7%	/	/	/	/
O=C(c1ccc2nc(-c3ccco3)c(-c3ccco3)nc2c1)N1CCC2(CC1)OCCO2	4	?	/	32	7.1µM*	?
CCCCc1cc(=O)oc2cc(C)cc(OCC(=O)NCc3ccccn3)c12	-4	-1%	2.6µM*	6	-7%	2.9µM*
Cn1c(N)c(C(=O)COC(=O)C2=NNC(=O)CC2)c(=O)n(C)c1=O	-2	1%	45%	-14	0%	4%
O=C(Nc1ccccc1)N1CC[C@@]2(CCCN(C(=O)c3cccc(F)c3)C2)C1	/	/	/	/	0%	/
CCN(C(=O)c1cc2ccccc2oc1=O)c1cccc(C)c1	53*	3%	?	78*	5%	/
Cc1ccc(NS(=O)(=O)c2ccc(NC(=O)N3CCCCC3)cc2)cc1	5	8%	1.5µM*	25	-2%	?
O=C(/C=C/c1ccc(O)c(O)c1)O[C@H](Cc1ccc(O)c(O)c1)C(=O)O	0	5.6µM*	8%	12	?	59%
CCOC(=O)c1[nH]c(C)c(C(=O)Nc2ccc(F)cc2)c1C	-1	4%	-28%	7	1%	/
COc1ccc(C(=O)Nc2nc3c(s2)Cc2cc(OC)ccc2-3)cc1	11	6%	?	32	/	5.9µM*
CCOc1ccc(NC(=O)C2=C(C)C(=O)OC23CCC(C)CC3)cc1 (centres undefined)	-5	-4%	-27%	2	-7%	/
CCOc1ccc(NC(=O)CN(C)C(=O)c2ccccc2Cc2ccccc2)cc1OCC	/	/	?	/	/	12µM*
Cc1noc(C)c1S(=O)(=O)NCCN1CCN(c2ccccc2)CC1	-2	-12%	12µM*	-1	12%	8%
